Data on eight molecules can be found in PubChem BioAssay (NCATS).

The nature of assay [1]: Cell Viability - SK-N-SH (AID 435).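 Further: potency means the concentration at half of the fitted maximal effect; compound exposure lasted 40 h at 37 °C.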 The note with it: SK-N-SH neuroblastoma cell viability qHTS. In a few lines: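 CellTiter-Glo ATP luminescence, 20 min RT read; cells pre-plated 5 hr, compound 40 hr at 37 °C, 1500 cells/well, complete medium. Normalized DMSO = 0, 100 uM tamoxifen = 100% inhibition; Hill-fit AC50.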
Assay [2] can be described thus: Cell Viability - NIH 3T3 (AID 541; active means well fitted curve in the direction sought with a large enough effect; an effect the other way counts as inactive or inconclusive;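 further: cells exposed to compound for 40 hours; nearly all actives have a fitted effect of over 25% in size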; further: potency means the concentration at half of the fitted maximal effect;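 on activity change, negative = cytotoxicity: plate controls were DMSO alone for no effect and tamoxifen positive control for full effect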). The note with it: NIH 3T3 cell viability, qHTS; activity change, negative = cytotoxicity: at 92.2 µM (top of the series). In a few lines:
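AC50 values reflect concentration-dependent loss of intracellular ATP in NIH 3T3 cells after 40 hr treatment in complete culture medium, quantified by luciferase-based luminescence.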

Assay [3] is described as follows: Cell Viability - H-4-II-E (AID 543; active means well fitted curve in the direction sought with a large enough effect; an effect the other way counts as inactive or inconclusive;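 further: cells exposed to compound for 40 hours; on the % scale 0 is the no-effect control and ±100 the full control effect; nearly all actives have a fitted effect of over 35% in size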). The following applies: H-4-II-E rat hepatoma viability; series mostly up to 92.2 µM. In a few lines:
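Here, cytotoxicity is measured in the rat hepatoma line H-4-II-E as loss of intracellular ATP after 40 hr compound treatment, detected by luciferase luminescence.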

A short description of assay [4]: MultiTox-Fluor Cytotoxicity Assay - LYMP1-001 - Live Cells (AID 947; active means well fitted curve in the direction sought with a large enough effect; an effect the other way counts as inactive or inconclusive;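 further: 0% = DMSO only and full inhibition = tetraoctylammonium bromide control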). The note with it: LYMP1-001 lymphoblastoid cells, live-cell protease fluorescence viability; series mostly up to 92.2 µM.
In assay [5] the target is Estrogen receptor (Homo sapiens) (UniProt P03372). In words: qHTS assay for small molecule antagonists of estrogen receptor alpha signaling (AID 588513; active means well fitted curve in the direction sought with a large enough effect in the signal ratio, with a control signal flat, not every such curve was filed as active; the % refers to the signal ratio; further: on the % scale 0 is the no-effect control and ±100 the full control effect). The following applies: ER-alpha-UAS-bla HEK293, beta-lactamase ratio, antagonist mode; series mostly up to 76.9 µM. An outline of the steps: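 Beta-lactamase reporter, antagonist mode, HEK 293 GripTite cells; 0.5nM E2 stimulus, 18 h, 37 C; CCF4 dye 2 h RT; fluorescence. IC50 and efficacy from Hill fits, normalized to E2 and DMSO.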
Sequence of Estrogen receptor (Homo sapiens) (P03372 whole entry, looked up): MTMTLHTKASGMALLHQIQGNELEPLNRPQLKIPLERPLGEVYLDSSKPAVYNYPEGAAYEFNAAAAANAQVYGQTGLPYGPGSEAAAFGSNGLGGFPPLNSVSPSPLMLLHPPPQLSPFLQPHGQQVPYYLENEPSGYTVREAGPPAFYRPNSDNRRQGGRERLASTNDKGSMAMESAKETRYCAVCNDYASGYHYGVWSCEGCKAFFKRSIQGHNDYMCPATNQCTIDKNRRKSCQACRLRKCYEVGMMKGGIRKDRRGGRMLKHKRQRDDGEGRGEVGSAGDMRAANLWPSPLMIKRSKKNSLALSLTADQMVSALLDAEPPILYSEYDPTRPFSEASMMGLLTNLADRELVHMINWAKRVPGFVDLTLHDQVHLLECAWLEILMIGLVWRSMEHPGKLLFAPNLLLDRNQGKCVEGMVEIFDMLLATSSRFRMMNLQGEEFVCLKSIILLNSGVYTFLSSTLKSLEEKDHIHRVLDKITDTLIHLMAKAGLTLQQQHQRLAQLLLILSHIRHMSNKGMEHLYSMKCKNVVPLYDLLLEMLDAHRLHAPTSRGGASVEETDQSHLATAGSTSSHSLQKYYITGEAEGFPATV
(In general: In qHTS, concentration-response curves come from the screen itself.)

The target is the same in assay [6]. In words: qHTS assay for small molecule agonists of estrogen receptor alpha signaling (AID 588514).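 Further: 0% = vehicle only and 100% = reference agonist; nearly all actives have a fitted effect of over 70% in size.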 The note with it: ER-alpha-UAS-bla HEK293, beta-lactamase ratio, 18 h; series mostly up to 76.8 µM. In a few lines: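 Reporter-gene assay. […] controls beta-lactamase in HEK 293 GripTite cells; after 18 hrs with compound, CCF4 substrate is added for 2 hrs and fluorescence is read.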

The target in assay [7] is Glucocorticoid receptor (Homo sapiens) (UniProt P04150). In words: qHTS assay for small molecule agonists of glucocorticoid receptor signaling (AID 588532; active means well fitted curve in the direction sought with a large enough effect in the signal ratio, with a control signal flat; the % refers to the signal ratio;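 further: 100% = dexamethasone at 0.1 µM and 0% = DMSO only wells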). The following applies: HeLa MMTV-bla, beta-lactamase ratio, agonist, 18 h; stronger effect = higher value; percent of dexamethasone control, DMSO zero. An outline of the steps: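 Cells were plated and rested 3-5 h at 37 C, compounds were added in titration and incubated 18 h, then CCF4 substrate was loaded for 2 h at RT before reading blue/green fluorescence. EC50 came from Hill-equation fitting.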
Sequence of Glucocorticoid receptor (Homo sapiens) (P04150 whole entry, looked up): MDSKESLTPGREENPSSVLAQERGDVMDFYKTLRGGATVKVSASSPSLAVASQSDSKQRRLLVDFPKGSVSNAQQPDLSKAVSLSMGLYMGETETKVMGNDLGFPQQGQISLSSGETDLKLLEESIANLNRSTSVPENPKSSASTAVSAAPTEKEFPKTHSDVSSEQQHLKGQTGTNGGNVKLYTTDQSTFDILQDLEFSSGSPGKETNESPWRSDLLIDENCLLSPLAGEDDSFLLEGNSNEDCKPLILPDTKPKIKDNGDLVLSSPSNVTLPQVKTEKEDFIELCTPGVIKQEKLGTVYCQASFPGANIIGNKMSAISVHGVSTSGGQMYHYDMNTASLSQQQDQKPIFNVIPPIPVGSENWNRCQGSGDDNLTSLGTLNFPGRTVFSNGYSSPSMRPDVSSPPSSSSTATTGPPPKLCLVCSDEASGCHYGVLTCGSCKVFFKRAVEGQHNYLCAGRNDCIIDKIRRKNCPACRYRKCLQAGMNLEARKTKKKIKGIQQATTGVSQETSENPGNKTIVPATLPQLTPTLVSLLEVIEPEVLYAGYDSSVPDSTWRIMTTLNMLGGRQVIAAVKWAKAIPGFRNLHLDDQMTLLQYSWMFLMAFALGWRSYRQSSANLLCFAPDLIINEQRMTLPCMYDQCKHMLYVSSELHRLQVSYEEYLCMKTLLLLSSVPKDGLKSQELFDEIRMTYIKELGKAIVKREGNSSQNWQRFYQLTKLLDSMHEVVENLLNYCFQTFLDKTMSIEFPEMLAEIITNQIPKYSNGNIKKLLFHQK

For assay [8], the target named is Vitamin D3 receptor (Homo sapiens) (UniProt P11473). In words: qHTS assay for small molecule antagonists of vitamin D receptor signaling (AID 588541).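 Further: receptor activated by calcitriol during compound treatment; on the % scale 0 is the no-effect control and ±100 the full control effect.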 The note with it: HEK293T VDR-UAS-bla, beta-lactamase ratio, antagonist mode; series mostly up to 76.7 µM. An outline of the steps:
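VDR-UAS-bla HEK293T cells in 2% charcoal-stripped FBS were stimulated with 1-alpha,25-dihydroxyvitamin D3 (3 nM final) plus compound for 16 h at 37 C. The beta-lactamase CCF4 readout was normalized to 50 nM agonist and DMSO, and Hill fits gave IC50.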

Assay [9] has as its target Thyroid hormone receptor beta (Homo sapiens) (UniProt P10828). In words: qHTS assay for small molecule antagonists of thyroid hormone receptor beta signaling (AID 588547; active means well fitted inhibition curve with a large enough effect in the signal ratio, with a control signal flat, not every such curve was filed as active; the % refers to the signal ratio;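 further: cells stimulated with 0.4 nM T3 agonist during compound exposure; on the % scale 0 is the no-effect control and ±100 the full control effect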). The note with it: TR-UAS-bla HEK293, beta-lactamase ratio, antagonist mode, 18 h. An outline of the steps:
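TR-UAS-bla GripTite HEK293 cells in 2% charcoal/dextran FBS medium; compounds 0.59 nM to 92 uM with T3 at 0.4nM final, 18 h at 37 C. Beta-lactamase read by CCF4 fluorescence (460/530 nm); Hill fits gave IC50 and efficacy.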

Assay [10] in a line: qHTS assay for small molecule agonists of the antioxidant response element (ARE) signaling pathway (AID 651741; active means well fitted activation curve with a large enough effect in the signal ratio; the % refers to the signal ratio; further: potency means the concentration at half of the fitted maximal effect; on activation: % of control where 0% means no effect). The note with it: HepG2 ARE-bla reporter, beta-lactamase FRET ratio, 16 h; series mostly up to 96 µM. An outline of the steps:
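HepG2 ARE-bla cells plated at 2,000 cells/well and incubated 5 h at 37 C/5% CO2 received 23 nL compound in DMSO. After 16 h at 37 C, LiveBLAzer B/G FRET substrate was applied for 2 h at room temperature and fluorescence read.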

Assay [11] can be described thus: qHTS assay for small molecule activators of the nuclear factor-kappa B (NF-kB) signaling pathway (AID 651749; active means well fitted activation curve with a large enough effect in the signal ratio; the % refers to the signal ratio; further: % of control where 0% means no effect). The following applies: NF-kB-bla ME-180 cells, beta-lactamase FRET ratio, 16 h; stronger effect = higher value. In a few lines:
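Incubation lasted 16 hr at 37C in 5% CO2 after 23 nL compound addition to ME-180 NF-kB-bla cells. Activation appears as beta-lactamase-mediated FRET loss.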

A short description of assay [12]: qHTS assay for small molecule disruptors of the mitochondrial membrane potential - 1 hr assay (AID 651754). Further: on the % scale 0 is the no-effect control and ±100 the full control effect; nearly all actives have a fitted effect of over 35% in size. The note with it: series mostly up to 92.2 µM. In a few lines: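 Steps: seed HepG2 cells and let attach overnight; pin-transfer compound or vehicle; incubate 1 hr at 37C; add Mito-MPS dye for 30 min; read two-channel fluorescence for monomer and aggregate forms.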

Assay [13] in a line: qHTS assay for small molecule disruptors of the mitochondrial membrane potential - 5 hr assay (AID 651755). Further: on the % scale 0 is the no-effect control and ±100 the full control effect; nearly all actives have a fitted effect of over 40% in size. The note with it: JC-1-type ratio dye; series mostly up to 92.2 µM. An outline of the steps:
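HepG2 cells (2,000/well), attached overnight, exposed to compound 5 hr at 37C, then Mito-MPS dye 30 min. Fluorescence read for monomers (490/535 nm) and aggregates (540/590 nm).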

The target in assay [14] is Nuclear receptor ROR-gamma (Homo sapiens) (UniProt P51449). In words: qHTS assay for small molecule antagonists of the retinoid-related orphan receptor gamma (ROR-gamma) signaling pathway (AID 651802; active means well fitted curve in the direction sought with a large enough effect; an effect the other way counts as inactive or inconclusive;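 further: CHO cells with doxycycline-induced ROR-gamma expression; luciferase reporter luminescence driven by ROR response element; on the % scale 0 is the no-effect control and ±100 the full control effect; nearly all actives have a fitted effect of over 60% in size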). The note with it: ROR-gamma antagonist cell reporter assay; series mostly up to 92.2 µM. An outline of the steps:
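Antagonism is scored as a fall in luminescence from a RORE-luciferase reporter in CHO cells expressing ROR under a TET-inducible promoter, measured 16hr after doxycycline induction in the presence of compound.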

Assay [15] can be described thus: qHTS assay for small molecule agonists of the antioxidant response element (ARE) signaling pathway measured by Nrf2-dependant transcriptional activity (AID 720636; active means well fitted curve in the direction sought with a large enough effect in the repeat runs; an effect the other way counts as inactive or inconclusive;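 further: HepG2 cells with an ARE-driven luciferase reporter; % of control where 0% means no effect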). The following applies: ARE-luc HepG2, Nrf2 luciferase reporter, 16 h; series mostly up to 92.4 µM. In a few lines:
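Attachment 6 hr at 37 C, then compound versus DMSO vehicle for 16 hr in ARE-luc HepG2 cells (1% dialyzed FBS); luminescence recorded 30 min after ONE-Glo addition at room temperature.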

Assay [16] concerns the target Glucocorticoid receptor (Homo sapiens) (UniProt P04150). In words: qHTS assay for small molecule antagonists of glucocorticoid receptor signaling (AID 588533; active means well fitted inhibition curve with a large enough effect in the signal ratio, with a control signal flat, not every such curve was filed as active; the % refers to the signal ratio; further: on the % scale 0 is the no-effect control and ±100 the full control effect). The note with it: HeLa MMTV-bla, GRE beta-lactamase ratio, antagonist mode, 18 h; series mostly up to 76.8 µM. An outline of the steps: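 Antagonist-mode qHTS: compound titrations added to GRE-bla HeLa cells, then dexamethasone 2 nM final; 18 h, 37 C. CCF4 FRET fluorescence normalized to dexamethasone and DMSO; IC50 from Hill fit.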

Assay [17] concerns the target Peroxisome proliferator-activated receptor delta (Homo sapiens) (UniProt Q03181). In words: qHTS assay for small molecule agonists of peroxisome proliferator-activated receptor delta signaling (AID 588534).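 Further: 0% = DMSO basal wells and 100% = positive control agonist at 10 µM.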 The following applies: HEK293T PPARdelta-UAS-bla, beta-lactamase ratio, 18 h; series mostly up to 76.7 µM. In a few lines:
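Reporter cells were plated and held 5 hrs at 37 C before compounds were added. After 18 hrs at 37 C, CCF4 dye was loaded for 2 hrs at RT and fluorescence measured.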

A short description of assay [18]: qHTS assay for small molecule antagonists of peroxisome proliferator-activated receptor delta signaling (AID 588535; active means well fitted inhibition curve with a large enough effect in the signal ratio, with a control signal flat, not every such curve was filed as active; the % refers to the signal ratio;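 on max response: cells co-treated with a PPAR-delta agonist as stimulator during compound exposure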). The note with it: HEK293T PPARd-UAS-bla, beta-lactamase FRET ratio, 18 h; 460 nm channel. An outline of the steps: (§1)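 Cells were seeded at 4000 per well in assay medium containing 2% charcoal/dextran FBS and held 5 hrs at 37 C. Compounds were then added for 18 hrs. CCF4 substrate was applied for 2 hrs at room temperature before fluorescence reading.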

In assay [19] the target is Peroxisome proliferator-activated receptor delta (Homo sapiens) (UniProt Q03181). The assay is described as above. The note with it: HEK293T PPARd-UAS-bla, beta-lactamase FRET ratio, 18 h; series mostly up to 76.7 µM. In a few lines: as §1
Sequence of Peroxisome proliferator-activated receptor delta (Homo sapiens) (Q03181 whole entry, looked up): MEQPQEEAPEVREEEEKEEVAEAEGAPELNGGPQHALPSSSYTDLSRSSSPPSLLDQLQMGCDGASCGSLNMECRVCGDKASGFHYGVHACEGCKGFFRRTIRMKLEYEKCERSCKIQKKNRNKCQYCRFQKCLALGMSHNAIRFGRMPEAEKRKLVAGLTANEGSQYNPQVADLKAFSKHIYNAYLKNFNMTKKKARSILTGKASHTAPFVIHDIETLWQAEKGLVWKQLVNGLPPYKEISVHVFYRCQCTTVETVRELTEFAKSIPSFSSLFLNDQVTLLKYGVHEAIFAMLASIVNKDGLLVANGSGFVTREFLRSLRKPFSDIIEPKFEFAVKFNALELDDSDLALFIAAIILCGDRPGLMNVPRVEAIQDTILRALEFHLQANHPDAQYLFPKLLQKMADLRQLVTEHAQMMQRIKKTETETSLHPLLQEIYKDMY
For assay [20], the target named is Peroxisome proliferator-activated receptor gamma (Homo sapiens) (UniProt P37231). As to the kind of experiment: qHTS assay for small molecule antagonists of peroxisome proliferator-activated receptor gamma signaling (AID 588537; active means well fitted inhibition curve with a large enough effect in the signal ratio, with a control signal flat, not every such curve was filed as active; the % refers to the signal ratio;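 further: reporter cells co-stimulated with 50 nM rosiglitazone agonist during compound treatment; % of control where 0% means no effect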). The following applies: HEK293 PPARg-UAS-bla, beta-lactamase ratio, antagonist mode; series mostly up to 76.8 µM. An outline of the steps: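 Step one: plate 3000 HEK293 UAS-bla cells per well in medium with 1% stripped serum and hold 6-6.5 h at 37 C. Step two: add compound and 50 nM agonist for 16 h. Step three: CCF4 loading, fluorescence read.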
Sequence of Peroxisome proliferator-activated receptor gamma (Homo sapiens) (P37231 whole entry, looked up): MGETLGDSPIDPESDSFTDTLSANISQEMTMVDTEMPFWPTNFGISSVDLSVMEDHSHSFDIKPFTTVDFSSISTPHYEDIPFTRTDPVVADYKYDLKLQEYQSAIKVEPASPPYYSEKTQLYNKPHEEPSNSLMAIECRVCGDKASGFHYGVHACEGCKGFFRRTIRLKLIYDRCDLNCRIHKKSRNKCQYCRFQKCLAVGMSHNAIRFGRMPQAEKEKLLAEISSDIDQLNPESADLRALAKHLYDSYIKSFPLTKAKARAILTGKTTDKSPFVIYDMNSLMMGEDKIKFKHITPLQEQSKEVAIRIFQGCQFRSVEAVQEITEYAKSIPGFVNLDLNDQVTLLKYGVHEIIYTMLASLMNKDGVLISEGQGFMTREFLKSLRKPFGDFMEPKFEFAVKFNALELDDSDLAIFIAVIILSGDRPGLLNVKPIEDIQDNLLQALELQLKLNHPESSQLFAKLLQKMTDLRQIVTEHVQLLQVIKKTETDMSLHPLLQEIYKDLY

Several values for one entry are separate records, joined by “and”; a condition that tells them apart may be missing. Identical values can stand only once. Records with an inconclusive call do not appear. Activity calls are given as the source filed them. Unless noted, the call rests on the fitted dose curve.

Sequence of Thyroid hormone receptor beta (Homo sapiens) (P10828 whole entry, looked up): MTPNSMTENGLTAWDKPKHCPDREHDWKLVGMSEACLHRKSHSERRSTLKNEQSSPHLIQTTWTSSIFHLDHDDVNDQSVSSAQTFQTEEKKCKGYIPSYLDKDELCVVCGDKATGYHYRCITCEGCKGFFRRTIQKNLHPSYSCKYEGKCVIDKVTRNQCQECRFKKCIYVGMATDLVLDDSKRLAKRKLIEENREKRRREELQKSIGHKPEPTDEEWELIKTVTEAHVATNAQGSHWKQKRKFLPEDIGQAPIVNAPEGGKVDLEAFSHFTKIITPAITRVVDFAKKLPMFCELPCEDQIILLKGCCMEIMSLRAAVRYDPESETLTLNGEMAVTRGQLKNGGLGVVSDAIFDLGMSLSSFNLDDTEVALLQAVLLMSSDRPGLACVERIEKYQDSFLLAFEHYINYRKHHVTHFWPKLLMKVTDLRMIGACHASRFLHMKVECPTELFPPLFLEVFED
Sequence of Vitamin D3 receptor (Homo sapiens) (P11473 whole entry, looked up): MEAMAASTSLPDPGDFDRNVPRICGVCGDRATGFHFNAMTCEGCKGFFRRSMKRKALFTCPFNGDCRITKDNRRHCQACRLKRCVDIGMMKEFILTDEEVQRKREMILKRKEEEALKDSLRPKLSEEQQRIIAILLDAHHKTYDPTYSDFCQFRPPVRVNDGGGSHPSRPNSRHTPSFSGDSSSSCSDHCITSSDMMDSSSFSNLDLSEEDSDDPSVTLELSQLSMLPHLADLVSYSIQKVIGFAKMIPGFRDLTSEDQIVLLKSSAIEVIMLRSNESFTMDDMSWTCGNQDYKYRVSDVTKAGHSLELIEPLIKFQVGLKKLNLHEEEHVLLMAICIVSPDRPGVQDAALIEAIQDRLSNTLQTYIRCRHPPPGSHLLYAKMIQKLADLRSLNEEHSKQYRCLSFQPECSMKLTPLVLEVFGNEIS
Sequence of Nuclear receptor ROR-gamma (Homo sapiens) (P51449 whole entry, looked up): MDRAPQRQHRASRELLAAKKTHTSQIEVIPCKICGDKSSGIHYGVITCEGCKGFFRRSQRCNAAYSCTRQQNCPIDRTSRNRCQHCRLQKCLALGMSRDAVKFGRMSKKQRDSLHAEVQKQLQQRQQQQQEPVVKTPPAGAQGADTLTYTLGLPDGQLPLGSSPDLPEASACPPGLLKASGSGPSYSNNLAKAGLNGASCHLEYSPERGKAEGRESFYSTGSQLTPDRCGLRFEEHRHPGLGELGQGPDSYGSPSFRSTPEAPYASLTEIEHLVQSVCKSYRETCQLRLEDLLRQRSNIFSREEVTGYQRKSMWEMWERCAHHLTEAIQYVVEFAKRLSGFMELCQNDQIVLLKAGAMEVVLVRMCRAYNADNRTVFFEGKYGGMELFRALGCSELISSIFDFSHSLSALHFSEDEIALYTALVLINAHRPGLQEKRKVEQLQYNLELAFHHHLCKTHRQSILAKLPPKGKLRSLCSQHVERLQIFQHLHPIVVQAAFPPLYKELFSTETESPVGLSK

For `N#CCBr`, the Potency in [1] is > 92 µM (inactive); in [2] it was 10 µM (active); in assay [10], 16.8 µM (active). The Potency result in assay [3], in assay [5], in [6], in assay [12], in assay [13] and in assay [14] was “inactive” each time. In addition, the Potency result in assay [15] is “inactive”. Besides, the molecule was classed as inactive in [4] and in [8]. Also, the activation in assay [7] is -5.38% (inactive); in [11], 0.342% (inactive). Moreover, the activity change % (negative = inhibition) in assay [9] is 11.7% (inactive).

As to `O=C(Cl)OCc1ccccc1`, the Potency in assay [1] is > 92 µM (inactive). Also, the Potency result in [3], in [5], in [6], in assay [10], in assay [12] and in [15] was “inactive” throughout. Also, the activation in assay [7] is -1.41% (inactive); in assay [11] it was -0.156% (inactive). Moreover, the outcome in assay [16] and in [8] was inactive.

On to `ClCc1ccccc1`, for which the Potency in [1] was > 92 µM (inactive). Further, the Potency entry in assay [2], in assay [3], in assay [5], in assay [6], in [10] and in assay [13] was “inactive” each time. In addition, the Potency entry in assay [14] and in [15] was “inactive” each time. The outcome in assay [17], in assay [19] and in [8] was inactive. Further, the max response in [18] was -22.1%. In addition, the activity change % (negative = inhibition) in assay [9] was 2.64% (inactive). For the same molecule, the activation in assay [11] is -0.661% (inactive).

On to `CC1CC(=O)O1` (stereo not drawn), for which, in assay [1], the Potency is > 92 µM (inactive). Besides, the Potency entry in [2], in assay [3], in assay [20], in assay [10], in assay [12] and in [13] was “inactive” throughout. Moreover, the Potency result in assay [14] and in assay [15] was “inactive” each time. In addition, the activation in assay [7] is 4.16% (inactive). The result in [17], in assay [19] and in assay [8] was inactive. The max response in assay [18] stood at 2.28%.

Regarding `C=CC#N`, the Potency in [1] was > 92 µM (inactive). Moreover, the Potency entry in [3], in [6], in assay [20], in assay [10] and in assay [14] was “inactive” each time. The molecule was classed as inactive in [4], in assay [16] and in [8]. Moreover, the activation was -6.69% (inactive) in assay [7] and -0.054% (inactive) in [11]. Besides, the activity change % (negative = inhibition) in assay [9] was -5.45% (inactive).

As for `Nc1ccc(Oc2ccc(N)cc2)cc1`, the Potency in [1] is > 92 µM (inactive). For the same molecule, the activation in assay [7] was -1.85% (inactive) and -6.36% (inactive); in assay [11], 0.532% (inactive) and -1.89% (inactive). Further, the outcome in [16] and in [19] was inactive. Further, the max response in assay [18] came out at 31.7%. In addition, the Potency entry in assay [10], in [13], in assay [14] and in assay [15] was “inactive” in each case.

Turning to `NNC(N)=S`, the Potency in assay [1] was > 92 µM (inactive). Besides, the Potency result in assay [2], in assay [3], in [5], in [6], in assay [20] and in assay [12] was “inactive” throughout. In addition, the Potency result in [13] and in [14] was “inactive” each time. For the same molecule, the molecule was called inactive in [4], in assay [17] and in assay [8]. The values for the activation in assay [7] and in assay [11] were 0.137% (inactive) and 0.227% (inactive), respectively. Moreover, the activity change % (negative = inhibition) in assay [9] is 4.76% (inactive).

For `CN(C)C(=O)Nc1ccc(Cl)cc1`, the Potency in assay [1] was > 92 µM (inactive). Besides, the Potency result in assay [3], in assay [20], in assay [10], in assay [12], in assay [14] and in [15] was “inactive” each time. Also, the call in [4], in assay [16], in assay [17], in assay [19] and in [8] was inactive. Further, the activation in [7] was 8.83% (inactive) and -10.8% (inactive); in [11], 2.75% (inactive) and -0.215% (inactive). In addition, the max response in [18] was -2.77% and 22.5%. The activity change % (negative = inhibition) in assay [9] is -0.766% (inactive).
